Drawing on the supplement of paper PMC12024424, this text covers growth reduction for 5 molecules.

Counter-ions that a name gives are not always drawn.

This experiment deals with Staphylococcus aureus Sa2 (MRSA, cystic fibrosis isolate). Description: growth reduction vs untreated control (OD550); higher = stronger antibacterial activity. The conditions noted are these: 0.1 mM; 24 h. The protocol: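 Single-dose screen of the MedChem Express Drug Repurposing Library (0.1 mM, 1% DMSO) against planktonic MRSA S. aureus Sa2 (CF isolate) in TSB in 96-well plates, 37 °C aerobic, 24 h. Assays were run in triplicate and repeated twice.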
In the case of `OCCN1CCN(CC/C=C2/c3ccccc3Sc3ccc(C(F)(F)F)cc32)CC1` [Flupentixol dihydrochloride], the growth reduction was determined as 100%.

As to `Cc1ccc(-n2[nH]c(C)c(N=Nc3cccc(-c4cccc(C(=O)O)c4)c3O)c2=O)cc1C` [Eltrombopag], the growth reduction was 96.5%.

In turn, `CCN(C/C=C\c1ccc(C2CCCCC2)c(Cl)c1)C1CCCCC1` returned a growth reduction of 100%.

For `COc1cc(NCc2ccc3nc(N)nc(N)c3c2C)cc(OC)c1OC` [Trimetrexate], the growth reduction worked out at 90.4%.

On to `C=CC(N)CCC(=O)O` (stereo not given) [Vigabatrin (hydrochloride)], for which the growth reduction is 100%.
